Here are results for nine compounds from PubChem BioAssay.

The source made the active and inactive calls.

Assay [1] in a line: E. coli DRC41 culture turbidity changes, primary screen, E. coli filamentation inducer project, strain DRC41, OD650, 48 h (AID 1152).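 Further: E. coli MC1000 strain DRC41 lacking acrAB efflux pump and sulA.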 The note with it: E. coli DRC41 (acrAB sulA), higher = more signal, called active from +8 up or from −8 down.
A short description of assay [2]: small-molecule binders of probe aLefty1, primary screen, biochemical, small-molecule microarray, 635/667 nm fluorescence (AID 1153).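 Further: score merges spot fluorescence with signal-to-noise ratio from the scanned slide images.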 As to conditions: higher = more signal.
Assay [3] in a line: PSAC antagonists in infected red cells, primary screen, cell-based, P. falciparum Indochina, OD700, 1 h (AID 1154). The note with it: P. falciparum Indochina infected RBC osmotic lysis, higher = more signal, called active from +8 up or from −8 down.
Assay [4] in a line: PSAC antagonists in infected red cells, primary screen, cell-based, P. falciparum Indochina, OD700, 2 h (AID 1155).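 Further: lysis reports solute entry through the parasite surface anion channel PSAC; channel blockers reduce lysis of infected cells.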 As to conditions: P. falciparum Indochina infected erythrocytes, osmotic lysis OD700; higher = more signal, called active from +8 up or from −8 down.
Assay [5] can be described thus: osmotic lysis modulators in infected erythrocytes, primary screen, PSAC antagonist project, cell-based, P. falciparum Indochina, OD700, 3 h (AID 1156). As to conditions: higher = more signal, called active from +8 up or from −8 down.
Assay [6] is described as follows: PSAC antagonists in infected red cells, primary screen, cell-based, P. falciparum Indochina, OD700, 18 h (AID 1157). As to conditions: P. falciparum Indochina infected erythrocytes, osmotic lysis OD700, 18 h; higher = more signal, called active from +8 up or from −8 down.
Assay [7] is described as follows: modulators of S6 phosphorylation in cells, primary screen, cell-based, A549, cytoblot, luminescence, serum-stimulated (AID 1158).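 Further: serum-stimulated A549 lung adenocarcinoma cells; signal is phosphorylated S6 detected by cytoblot immunostaining with HRP secondary.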 The note with it: A549 phospho-S6 cytoblot, 5 h, higher = more signal.
Assay [8] has as its target NADPH oxidase 2 (Homo sapiens) (UniProt P04839). Briefly: NOX2-dependent H2O2 signal modulators, primary screen, NOX inhibitor project, cell-based, HEK293-NOX2, PMA-stimulated, Amplex Red fluorescence (AID 1159). Further: test concentration not given here. The note with it: 45 min, higher = more signal, called active from +8 up or from −8 down.
Assay [9] addresses NADPH oxidase 4 (Homo sapiens) (UniProt Q9NPH5). The experiment in a line: NOX4-dependent H2O2 signal modulators, primary screen, NOX inhibitor project, cell-based, HEK293-NOX4, tetracycline-induced, Amplex Red fluorescence (AID 1160). As to conditions: 45 min, higher = more signal, called active from +8 up or from −8 down.
Assay [10] deals with NADPH oxidase 5 (Homo sapiens) (UniProt Q96PH1). Briefly: NOX5-dependent H2O2 signal modulators, primary screen, NOX inhibitor project, cell-based, HEK293-NOX5, Amplex Red fluorescence (AID 1161). The note with it: HEK293-NOX5, ionomycin, 45 min, higher = more signal.
A short description of assay [11]: A549 cell viability effects, profiling panel, calcein-AM fluorescence, 48 h, basal (AID 1162). Further: test concentration not given here. As to conditions: higher = more signal.
The nature of assay [12]: adipocyte viability effects, profiling panel, cell-based, 3T3-L1 adipocytes, calcein-AM fluorescence, 48 h, basal (AID 1163). Further: test concentration not given here. The note with it: 3T3-L1 adipocytes viability, higher = more signal.
The nature of assay [13]: HepG2 cell viability effects, profiling panel, calcein-AM fluorescence, 48 h, basal (AID 1164). Further: test concentration not given here. The note with it: higher = more signal.
The nature of assay [14]: MM1S cell viability effects, profiling panel, calcein-AM fluorescence, 48 h, basal (AID 1165).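 Further: viability of MM1S multiple myeloma cells under basal unstimulated conditions; test concentration not given here.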 The note with it: higher = more signal.
The nature of assay [15]: basal RPMI8226 viability, no added stimulus, profiling panel, cell-based, calcein-AM fluorescence, 48 h, PK04 Diversity Set (AID 1166).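 Further: cells grown under basal conditions without added stimulus; test concentration not given here.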 As to conditions: RPMI8226 myeloma viability, higher = more signal.
Assay [16] in a line: basal HepG2 mitochondrial membrane potential changes, profiling panel, cell-based, JC-1 fluorescence, 24 h, 100 nL compound (AID 1167). Further: test concentration not given here. As to conditions: higher = more signal.
A short description of assay [17]: basal 3T3-L1 adipocyte mitochondrial potential changes, profiling panel, cell-based, JC-1 fluorescence, 3T3-L1 adipocytes, 24 h, 100 nL compound (AID 1168). Further: test concentration not given here. As to conditions: JC-1 mitochondrial fluorescence, higher = more signal, called active from +8 up or from −8 down.
A short description of assay [18]: basal RPMI8226 mitochondrial membrane potential changes, profiling panel, cell-based, JC-1 fluorescence, 24 h, 100 nL compound (AID 1169). Further: test concentration not given here. As to conditions: RPMI8226 myeloma, JC-1 mitochondrial potential fluorescence, higher = more signal.
The nature of assay [19]: basal MM1S mitochondrial membrane potential changes, profiling panel, cell-based, JC-1 fluorescence, 24 h, 100 nL compound (AID 1170). Further: test concentration not given here. The note with it: higher = more signal.
Assay [20] is described as follows: A549 lung cancer cell viability effects, profiling panel, resazurin fluorescence, 24 h, PK04 Diversity Set (AID 1171). Further: test concentration not given here. As to conditions: higher = more signal, called active from +8 up or from −8 down. Background: The colour change of resazurin is a common sign of viable cells or microbes.

Chain of NADPH oxidase 4 (Homo sapiens) (Q9NPH5 whole entry, looked up): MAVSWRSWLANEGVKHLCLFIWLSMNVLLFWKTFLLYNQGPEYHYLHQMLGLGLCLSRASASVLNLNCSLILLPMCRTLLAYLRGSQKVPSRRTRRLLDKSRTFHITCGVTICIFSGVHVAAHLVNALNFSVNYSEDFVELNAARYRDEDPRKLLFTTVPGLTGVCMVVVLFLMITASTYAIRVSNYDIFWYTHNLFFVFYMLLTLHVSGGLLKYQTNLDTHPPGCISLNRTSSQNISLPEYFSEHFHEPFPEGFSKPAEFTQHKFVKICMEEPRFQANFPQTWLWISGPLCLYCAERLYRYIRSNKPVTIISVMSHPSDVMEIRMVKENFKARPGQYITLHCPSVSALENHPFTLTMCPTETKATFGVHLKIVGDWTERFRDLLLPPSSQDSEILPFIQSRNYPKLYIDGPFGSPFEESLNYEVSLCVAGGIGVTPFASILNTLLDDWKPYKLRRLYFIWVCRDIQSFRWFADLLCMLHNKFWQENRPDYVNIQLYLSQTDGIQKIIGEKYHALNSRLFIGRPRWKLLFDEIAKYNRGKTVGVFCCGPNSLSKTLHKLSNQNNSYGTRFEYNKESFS
Chain of NADPH oxidase 2 (Homo sapiens) (P04839 whole entry, looked up): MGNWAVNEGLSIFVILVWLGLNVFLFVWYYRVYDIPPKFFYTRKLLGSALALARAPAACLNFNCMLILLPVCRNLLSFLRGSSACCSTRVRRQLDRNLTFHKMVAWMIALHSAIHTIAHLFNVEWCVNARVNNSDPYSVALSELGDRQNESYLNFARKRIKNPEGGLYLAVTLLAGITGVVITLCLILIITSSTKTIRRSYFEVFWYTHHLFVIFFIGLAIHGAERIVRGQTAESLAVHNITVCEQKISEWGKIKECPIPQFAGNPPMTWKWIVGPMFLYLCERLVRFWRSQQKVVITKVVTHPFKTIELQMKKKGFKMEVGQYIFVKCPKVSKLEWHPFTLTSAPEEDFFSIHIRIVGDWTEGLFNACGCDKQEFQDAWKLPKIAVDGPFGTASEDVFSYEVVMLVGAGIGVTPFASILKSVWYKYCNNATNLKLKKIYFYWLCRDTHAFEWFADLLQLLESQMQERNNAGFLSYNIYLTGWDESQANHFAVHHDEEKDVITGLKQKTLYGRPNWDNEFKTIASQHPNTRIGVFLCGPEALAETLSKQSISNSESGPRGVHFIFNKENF
Chain of NADPH oxidase 5 (Homo sapiens) (Q96PH1 whole entry, looked up): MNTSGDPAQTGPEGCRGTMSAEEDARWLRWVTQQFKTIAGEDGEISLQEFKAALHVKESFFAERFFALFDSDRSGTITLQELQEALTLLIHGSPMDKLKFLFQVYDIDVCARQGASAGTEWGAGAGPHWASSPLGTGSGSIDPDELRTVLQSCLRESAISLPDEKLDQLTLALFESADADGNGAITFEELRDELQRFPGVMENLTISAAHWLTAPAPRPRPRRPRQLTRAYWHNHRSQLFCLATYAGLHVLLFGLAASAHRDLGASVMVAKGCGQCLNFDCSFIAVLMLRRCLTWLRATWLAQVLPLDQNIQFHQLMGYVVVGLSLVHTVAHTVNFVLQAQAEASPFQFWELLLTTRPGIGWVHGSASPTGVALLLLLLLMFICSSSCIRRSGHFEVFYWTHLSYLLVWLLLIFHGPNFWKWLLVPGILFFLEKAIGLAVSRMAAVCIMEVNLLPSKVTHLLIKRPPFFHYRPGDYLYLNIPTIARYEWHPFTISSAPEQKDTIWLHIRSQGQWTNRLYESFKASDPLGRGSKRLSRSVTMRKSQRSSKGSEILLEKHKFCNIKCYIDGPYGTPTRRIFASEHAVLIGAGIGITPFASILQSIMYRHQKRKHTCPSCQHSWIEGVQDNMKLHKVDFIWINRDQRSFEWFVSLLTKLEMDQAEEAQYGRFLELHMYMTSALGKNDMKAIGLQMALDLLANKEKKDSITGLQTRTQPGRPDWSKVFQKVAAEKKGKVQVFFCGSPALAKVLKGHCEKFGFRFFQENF

On to `O=C1O[C@H](c2ccccc2)[C@H](c2ccccc2)N2[C@H]1[C@@H](C(=O)NC[C@H](O)c1ccccc1)[C@]1(C(=O)Nc3ccccc31)[C@H]2c1ccc(OCCO)cc1`, for which the z-score in assay [1] is -1.26 (inactive); in assay [3], 4.2 (inactive); in [4] it was 1.36 (inactive); in assay [5] it was 0.179 (inactive); in assay [6], 1.47 (inactive); in assay [7], 0.0578. Besides, the z-score in assay [8] was 1.55 (inactive); in assay [9] it was 1.02 (inactive); in [10], 1.34; in assay [11], -0.425; in assay [12] it was 1.61; in assay [13], -1.41. For the same compound, the z-score was -2.53 in assay [14]; -3.09 in [15]; -2.29 in assay [16]; 1.95 (inactive) in assay [17]; -1.21 in assay [18]; -1.21 in assay [19]. In addition, the z-score in [20] is -0.333 (inactive). The compound further returned a composite z-score in [2] of 0.159.

As to `CC(C)(C)OC(=O)CC[C@]1(C(=O)O)N=C(c2ccc(OCCCO)cc2)O[C@H]1c1ccccc1N=[N+]=[N-]`, the z-score was 0.234 (inactive) in assay [1]; 32.9 (active) in [3]; 28.4 (active) in [4]; 0.912 (inactive) in assay [5]; 6.45 (inactive) in [6]; -0.466 in assay [7]. Moreover, the z-score is 0.7 (inactive) in assay [8]; 1.14 (inactive) in assay [9]; 1.31 in assay [10]; 0.559 in [11]; -0.598 in assay [12]; 0.331 in assay [13]. The z-score in [14] is -0.128; in [15], -0.24; in assay [16], -2.45; in assay [17], 0.328 (inactive); in assay [18], -0.506; in assay [19], -0.589. Further, the z-score in [20] is 0.0553 (inactive). The compound further had a composite z-score in assay [2] of 1.58.

On to `O=C1OCCC/C=C\[C@H]2OC34C=CCN(Cc5ccccc5)C(=O)[C@H]3N(CCCCCCO)C(=O)[C@@H]4C12` (stereo not given in full), for which the z-score in assay [1] is 1.19 (inactive); in [3], 2.96 (inactive); in assay [4] it was 0.141 (inactive); in assay [5], 0.59 (inactive); in [6], 0.524 (inactive); in [7] it was 0.0169. Besides, the z-score in assay [8] was 1.12 (inactive); in assay [9] it was 0.279 (inactive); in assay [10], 1.88; in [11], 2.3; in assay [12], 0.0451; in [13], 0.685. The z-score in assay [14] was 1.85; in [15], 1.05; in assay [16] it was 1.54; in assay [17], 0.948 (inactive); in [18], 0.44; in assay [19], -1.11. In [20], the z-score was 1.28 (inactive). Also, the composite z-score in assay [2] is -0.0576.

With `CCOC(=O)[C@H]1C/C=C/C[C@H](C(=O)OCC)C(=O)O[C@H]2[C@@H](OC)O[C@H](CO)[C@@H](OC(=O)Nc3cccc(F)c3)[C@@H]2OC1=O`, the z-score in assay [1] is 0.0021 (inactive); in assay [3], 4.53 (inactive); in [4] it was 1.81 (inactive); in assay [5] it was -2.04 (inactive); in assay [6], 1.61 (inactive); in [7], -0.0707. In addition, the z-score is -2.12 (inactive) in assay [8]; -0.389 (inactive) in [9]; -1.22 in assay [10]; -3.9 in [11]; -0.502 in [12]; -5.19 in assay [13]. The z-score in [14] was -3.3; in [15] it was -4.16; in assay [16], -3.56; in assay [17] it was 1.84 (inactive); in assay [18], -0.959; in [19] it was -1.99. The z-score in assay [20] is -5.95 (inactive). Also, the composite z-score in [2] amounted to 1.53.

With `CC(C)(C)OC(=O)CC[C@]12N=C(c3ccc(OCCCO)cc3)O[C@H]1c1ccccc1N(CCS(=O)(=O)c1ccccc1)C2=O`, the z-score in assay [1] is -1.59 (inactive); in [3], 32.2 (active); in assay [4] it was 28.5 (active); in assay [5], 4.08 (inactive); in [6], 8.71 (active); in assay [7], -0.321. The z-score was -0.859 (inactive) in assay [8]; 1.12 (inactive) in [9]; -1.06 in assay [10]; 1.16 in assay [11]; 0.308 in assay [12]; 1.44 in assay [13]. The z-score in assay [14] was -1.52; in [15] it was -0.568; in assay [16], -0.784; in [17], 1.45 (inactive); in [18], -1.09; in [19], -0.719. Further, the z-score in [20] was -1.71 (inactive). In [2], this compound showed a composite z-score of 0.447.

For the compound `CCCC=C(CCC)[C@@H](NC(=O)Oc1ccc(F)cc1)c1ccc(C(=O)OC)cc1`, the z-score in assay [1] was -0.755 (inactive); in assay [3], 0.454 (inactive); in [4], 1.34 (inactive); in assay [5] it was -1.54 (inactive); in [6] it was 1.35 (inactive); in assay [7] it was 0.298. The z-score in [8] was -0.395 (inactive); in assay [9] it was -1.17 (inactive); in [10], -0.592; in assay [11], -1.33; in [12] it was -0.609; in [13], 0.0049. Further, the z-score was -1.43 in assay [14]; -2.42 in assay [15]; 6.8 in [16]; 0.261 (inactive) in [17]; -0.754 in assay [18]; -1.44 in assay [19]. Moreover, the z-score in assay [20] was 0.717 (inactive). The compound also had a composite z-score in assay [2] of 0.221.

As for `O=C1OCCC=C[C@H]2OC34C=CCN(CCN5CCOCC5)C(=O)[C@H]3N(CCCCCCO)C(=O)[C@@H]4C12` (stereo not given in full), the z-score in assay [1] was 0.36 (inactive); in [3], 0.683 (inactive); in [4], 0.539 (inactive); in assay [5] it was 0.835 (inactive); in assay [6], 0.353 (inactive); in assay [7], -0.156. Also, the z-score is 0.658 (inactive) in assay [8]; -0.289 (inactive) in [9]; 1.67 in assay [10]; 0.758 in assay [11]; -3.63 in assay [12]; 0.821 in assay [13]. Besides, the z-score is 1.32 in [14]; 0.477 in assay [15]; 1.07 in assay [16]; -0.347 (inactive) in assay [17]; 0.0953 in assay [18]; 0.341 in assay [19]. Moreover, in assay [20], the z-score is 0.459 (inactive). For the same compound, in [2], the composite z-score was -0.286.

Take `COCCCN1C(=O)[C@@]2(c3ccc([N+](=O)[O-])cc3)CC(=O)N(C3CCCCC3)[C@@H]2c2ccc(CO)cc21`: the z-score in assay [1] was -0.0972 (inactive); in assay [3] it was -0.141 (inactive); in assay [4] it was -0.063 (inactive); in [5], -0.382 (inactive); in assay [6] it was 0.0583 (inactive); in [7] it was -0.495. For the same compound, the z-score was -2.14 (inactive) in [8]; -1.3 (inactive) in assay [9]; -0.379 in [10]; -0.794 in assay [11]; -1.03 in [12]; 0.14 in [13]. In addition, the z-score was 0.819 in assay [14]; -1.23 in [15]; -0.393 in assay [16]; 0.939 (inactive) in [17]; -0.739 in assay [18]; -0.847 in assay [19]. In addition, the z-score in assay [20] is -1.18 (inactive). The composite z-score in [2] is -0.35.

Consider `CCOC(=O)[C@H]1C/C=C/C[C@H](C(=O)OCC)C(=O)O[C@H]2[C@@H](OC)O[C@H](CO)[C@@H](OC(=O)Nc3ccc(C#N)cc3)[C@@H]2OC1=O`, for which the z-score in [1] was 3.06 (inactive); in [3] it was 12.3 (active); in [4], 2.33 (inactive); in [5] it was -0.906 (inactive); in [6] it was 1.13 (inactive); in assay [7], 2.47. For the same compound, the z-score in assay [8] was -0.311 (inactive); in [9], 0.2 (inactive); in assay [10], 1.4; in [11] it was -2.47; in assay [12], 1.37; in assay [13] it was -4.91. In addition, the z-score in [14] was -3.15; in assay [15], -4.11; in assay [16], -2.79; in assay [17] it was 1.14 (inactive); in [18], -0.975; in [19], -2.11. Further, in assay [20], the z-score is -4.98 (inactive). The composite z-score in [2] is -0.364.
